According to PubChem BioAssay (NCATS):
Inconclusive results are not listed. Entries that show only a call come without a potency. Unmarked numbers belong to inactive results. Activity calls are given as the source filed them. Calls come from the whole dose curve; as a rule, active = well fitted activation curve with a large enough effect; inconclusive = small, poorly fitted or top-dose-only effect; inactive = flat fitted curve, though single readings scatter.

experiment: Primary redox qHTS assay for identification of artifact compounds. (AID 1845223); details: Amplex Red/HRP redox cycling with DTT, fluorescence; series mostly up to 53.8 µM
Summary of the method: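 Redox-cycling detection via DTT (250 uM final) oxidation coupled to Amplex Red (25 uM)/HRP (250 mU/mL) in HBSS. 15 min preincubation plus 30 min after DTT, room temperature. Ex/Em 525/598 nm; 4-parameter Hill fit against DMSO and 10 uM DA3003.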

Structure (SMILES) | Potency | redox activity (% of DA3003)
CCc1nc(C(N)=O)c(Nc2ccc(N3CCC(N4CCN(C)CC4)CC3)c(OC)c2)nc1NC1CCOCC1 | inactive | 
CC(=O)OCC1=C[C@H](O)[C@@H]2C(C(=O)O)=CO[C@@H](O[C@@H]3O[C@H](CO)[C@@H](O)[C@H](O)[C@H]3O)[C@H]12 | inactive | 
O=C(c1ccc(C#Cc2cccc(F)c2)cn1)N1CC2CC2C1 (centres undefined) | inactive | 
C[C@@H]1O[C@@H](OC[C@H]2O[C@@H](OCC3CCC4CC3C4(C)C)[C@H](O)[C@@H](O)[C@@H]2O)[C@H](O)[C@H](O)[C@H]1O (some centres undefined) | inactive | 
COc1cc(O[C@@H]2O[C@H](CO)[C@@H](O)[C@H](O)[C@H]2O)c(CCC(=O)OC[C@H]2O[C@@H](Oc3cc(OC)c(C4OC(=O)C(C)(O)C4O)cc3CCC(=O)O)[C@H](O)[C@@H](O)[C@@H]2O)cc1C1OC(=O)C(C)(O)C1O (some centres undefined) |  | -16.2% [at 11.5 µM]
C=C(C(=O)O)C1CCC(C)C2CCC(=O)OC2(C)C1 (centres undefined) | inactive | 
NS(=O)(=O)NCCNc1nonc1C(=Nc1ccc(F)c(Br)c1)NO | inactive | 
CC1(C)CCCC2(C)C(CO)C3CCC2C31 (centres undefined) | inactive | 
COc1c2c(c(C)c3c1C(=O)OC3)OC1(C)CC(O)C3(O)C(C)(C)OC(=O)CCC3(C)C1C2 (centres undefined) | inactive | 
CN(C)C/C=C/C(=O)Nc1ccc(C(=O)Nc2cccc(Nc3ncc(Cl)c(-c4c[nH]c5ccccc45)n3)c2)cc1 | inactive | 
C=C1CC2(C(=O)O)CC1CCC2C1(C)CCCC2(C)C(=O)OC(O)C21 (centres undefined) | inactive | 
COc1cc(C(O)C(CO)Oc2ccc(CCCO[C@@H]3O[C@@H](C)[C@H](O)[C@@H](O)[C@H]3O)cc2OC)ccc1O (some centres undefined) | inactive | 
C#C[C@]1(O)CC[C@H]2[C@@H]3CCC4=C/C(=N/O)CC[C@@H]4[C@H]3CC[C@@]21CC | inactive | 
C=C1CCC2C(C)(C)C(O)CCC2(C)C1CCC(C)CCOC(=O)CCC(=O)O (centres undefined) | inactive | 
N#Cc1ccnc(N2C(=O)CC[C@H]2C(=O)N(c2cncc(F)c2)[C@H](C(=O)NC2CC(F)(F)C2)c2ccccc2Cl)c1 | inactive | 
COc1c(C)c2c(c(O)c1C/C=C(\C)CC/C=C(\C)CCC(=O)O)C(=O)OC2 | inactive | 
CN(NC(=O)CC(=O)NN(C)C(=S)c1ccccc1)C(=S)c1ccccc1 | inactive | 
CCCC1=CC2=C(CO1)C(=O)C(C)(OC(=O)c1c(C)cc(OC)cc1O)C(O)C2 (centres undefined) | inactive | 
CCCOc1ccn2c(C(C)=O)cc(-c3ccccc3S(C)(=O)=O)c2c1 | inactive | 
